15 molecules from PubChem BioAssay (NCATS) can be followed below.

Results filed as inconclusive are left out. Activity calls are given as the source filed them. Unless noted, calls come from the whole dose curve.

Assay [1] is described as follows: Primary qHTS for Huh7 cytotoxicity: counterscreen for inhibitors of MERS-S pseudotyped particle cell entry (AID 1479147). For activity change, negative = cytotoxicity: % is set by controls: 0 for no effect and ±100 for the full control effect. The conditions noted are these: outcome: dose series up to 57.1 µM unless noted.
The nature of assay [2]: Primary qHTS for inhibitors of MERS-S pseudo-typed particle cell entry (AID 1479149). For activity change, negative = inhibition: % is set by controls: 0 for no effect and ±100 for the full control effect. Note: nearly all actives have a fitted effect of over 60% in size. The note with it: outcome: dose series up to 57.1 µM unless noted. (In general: In qHTS, concentration-response curves come from the screen itself.)
Assay [3] in a line: Primary qHTS for Vero E6 cytotoxicity: counterscreen for inhibitors of SARS-S pseudo-typed particle cell entry (AID 1479150). For activity change, negative = cytotoxicity: % is set by controls: 0 for no effect and ±100 for the full control effect. The note with it: outcome: dose series up to 57.1 µM unless noted.
A short description of assay [4]: Cytotoxicity counterscreen for inhibitors of SARS-CoV-2 cell entry (AID 1645845). For activity change, negative = cytotoxicity: % is set by controls: 0 for no effect and ±100 for the full control effect. Note: nearly all actives have a fitted effect of over 50% in size. The note with it: outcome: dose series up to 57.1 µM unless noted. An outline of the steps: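 HEK293-ACE2 cells (Expi293F stably expressing human ACE2) seeded overnight, then compound for 1 h plus 48 h at 37C. Viability as ATP content by luminescence; normalized to wells with cells and media-only wells.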
A general note: Counterscreens check selectivity or assay interference.

Assay [5] can be described thus: Primary qHTS to identify inhibitors of SARS-CoV-2 cell entry (AID 1645846). Note: nearly all actives have a fitted effect of over 45% in size. The conditions noted are these: SARS-CoV-2 pseudovirus cell entry assay, luminescence; activity change, negative = inhibition: at 57.1 µM (top of the series) unless noted. Summed up:
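Data are normalized to wells receiving SARS-CoV-2-S pseudoparticles and those given bald particles. Entry signal was luciferase luminescence in stable hACE2 Expi293F cells, 48 hr post-infection, after 1 hr compound pretreatment.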

Assay [6] has as its target Glutathione peroxidase 1 (Homo sapiens) (UniProt P07203). Kind of assay: Primary qHTS Assay for Inhibitors of Recombinant Selenoprotein Glutathione Peroxidase 1 (GPX1) (AID 1845191; active = well fitted curve in the direction sought with a large enough effect; an effect the other way counts as inactive or inconclusive; note: % is set by controls: 0 for no effect and ±100 for the full control effect; nearly all actives have a fitted effect of over 65% in size). Summed up:
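GR-coupled assay: compounds preincubated 30 min at room temperature with GPX1, then reaction started with CHP; final 10 nM GPX1, 1 mM GSH, 0.5 mM CHP, 0.5 mM NADPH, 100 nM GR, 0.01% BSA, pH 7.5 Tris buffer. NADPH fluorescence (340/450 nm) read at 0 and 15 min.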

A short description of assay [7]: qHTS Assay for Identifying Gametocytocidal Compounds (AID 743244; active = well fitted curve in the direction sought with a large enough effect; an effect the other way counts as inactive or inconclusive; note: potency is the fitted concentration of half-maximal effect). The conditions noted are these: P. falciparum 3D7 stage III-V gametocytes, alamarBlue, 72 h. Summed up:
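Viability read-out was resazurin reduction (alamarBlue, 24 h) measured at Ex 525/Em 598 nm. Beforehand, late-stage (III-V) 3D7 P. falciparum gametocytes at 20,000 cells/well were incubated with compound 72 h at 37C under 5% CO2.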

Chain of Glutathione peroxidase 1 (Homo sapiens) (P07203 whole entry, looked up): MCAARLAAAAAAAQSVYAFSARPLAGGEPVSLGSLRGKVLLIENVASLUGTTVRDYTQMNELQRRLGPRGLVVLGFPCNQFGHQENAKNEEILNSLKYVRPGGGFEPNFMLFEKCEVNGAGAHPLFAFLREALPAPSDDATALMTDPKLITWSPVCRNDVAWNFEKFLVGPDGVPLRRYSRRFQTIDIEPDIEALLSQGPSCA

As for `CCC(=O)OC1(C(=O)CCl)C(C)CC2C3CC(F)C4=CC(=O)C=CC4(C)C3(F)C(O)CC21C` (stereo not drawn), the Potency result in assay [1], in assay [2], in assay [3] and in assay [4] was “inactive” in each case. In addition, the activity change, negative = inhibition in assay [5] was -5.75%.
`CCCCCCCCCC(=O)OC1CC[C@H]2[C@@H]3CCC4=CC(=O)CC[C@@H]4[C@H]3CC[C@]12C` (stereo partly drawn): the Potency entry in assay [1], in assay [2], in assay [3], in assay [4] and in assay [6] was “inactive” each time. Further, in assay [5], the activity change, negative = inhibition worked out at 0.678%.
Consider `CN(C)C1C(=O)C(C(N)=O)=C(O)C2(O)C(=O)C3=C(O)c4c(O)ccc(Cl)c4C(C)(O)C3CC12` (stereo not drawn), for which the Potency result in assay [1], in assay [2], in assay [3], in assay [4] and in assay [6] was “inactive” throughout.
Consider `O=C(O)CCC/C=C\C[C@@H]1[C@@H](/C=C/[C@@H](O)COc2cccc(Cl)c2)[C@H](O)C[C@@H]1O`, for which the Potency entry in assay [1], in assay [2], in assay [3], in assay [4] and in assay [5] was “inactive” throughout.
As for `CC(C)N=c1cc2n(-c3ccc(Cl)cc3)c3ccccc3nc-2cc1Nc1ccc(Cl)cc1`, the Potency result in assay [1], in assay [2], in assay [3] and in assay [4] was “inactive” each time. The activity change, negative = inhibition in assay [5] was -33.7%.
For the molecule `CCCCCCCCCCC(=O)O[C@H]1CC[C@H]2[C@@H]3CCC4=CC(=O)CC[C@]4(C)[C@H]3CC[C@]12C`, the Potency result in assay [1], in assay [2], in assay [3], in assay [4], in assay [5] and in assay [6] was “inactive” each time.
With `CCCCC(CC)COc1ccc(-c2nc(-c3ccc(OC)cc3)nc(-c3ccc(OCC(CC)CCCC)cc3O)n2)c(O)c1` (stereo not drawn), the activity change, negative = cytotoxicity in assay [1] was -14.4% [at 5.34 µM] (inactive); in assay [3], -1.62% [at 5.34 µM] (inactive); in assay [4] it was -8.22% [at 5.25 µM] (inactive). In addition, the activity change, negative = inhibition in assay [2] is -1.24% [at 5.34 µM] (inactive). Besides, the outcome in assay [5] was “inactive [at 5.25 µM]”.
As for `COc1cc(/C=C\C(=O)N2CCN(CC(=O)N3CCCC3)CC2)cc(OC)c1OC`, the Potency entry in assay [1], in assay [2], in assay [3], in assay [4] and in assay [5] was “inactive” throughout.
As for `CCC1OC(=O)[C@H](C)C(=O)[C@H](C)[C@@H](OC2O[C@H](C)C[C@H](N(C)C)[C@H]2O)[C@](C)(OC)C[C@@H](C)C(=O)[C@@H](C)[C@@H]2N(CCCCn3cnc(-c4cccnc4)c3)C(=O)O[C@]12C` (stereo partly drawn), the Potency entry in assay [1] and in assay [3] was “inactive” throughout.
As to `CC[C@@H]1/C=C(\C)C[C@H](C)C[C@H](OC)[C@H]2O[C@@](O)(C(=O)C(=O)N3CCCC[C@H]3C(=O)O[C@H](/C(C)=C/[C@@H]3CC[C@H](Cl)[C@H](OC)C3)[C@H](C)[C@@H](O)CC1=O)[C@H](C)C[C@@H]2OC`, the Potency result in assay [1] and in assay [3] was “inactive” each time.
On to `O=C1CCC(=O)N1CO`, for which the Potency entry in assay [1], in assay [2], in assay [3] and in assay [5] was “inactive” in each case.
For the molecule `CN1CCc2c(c3ccccc3n2Cc2ccccc2)C1`, the Potency result in assay [1] and in assay [3] was “inactive” throughout.
As for `CN[C@@H]1[C@@H](O[C@H]2O[C@H](CO)[C@@H](N)[C@H](O)[C@H]2O)O[C@H]2C[C@@H](N)[C@H](O[C@H]3[C@H](O)[C@@H](O)[C@H](N)C[C@@H]3N)O[C@@H]2[C@@H]1O`, the Potency entry in assay [1], in assay [2] and in assay [4] was “inactive” throughout. For the same molecule, the activity change, negative = inhibition in assay [5] is -26.5%.
`N=C(N)c1ccc(OCCCOc2ccc(C(=N)N)cc2Br)c(Br)c1`: the Potency entry in assay [1] and in assay [3] was “inactive” each time.
For `CCCC(CCC)C(=O)OC1C[C@H]2CC[C@@H](C1)[N+]2(C)C` (stereo partly drawn), the Potency in assay [7] was 10 µM (active). Moreover, the Potency result in assay [1], in assay [2], in assay [3] and in assay [4] was “inactive” throughout.
